Results on 36 molecules are retold here after PubChem BioAssay (EPA / NIEHS).

Molecules are shown by their SMILES. Calls of active or inactive are those of the source. How the source made its calls: active means hit-call score of the fitted dose curve at least 0.9, where 1 is the maximum; inactive means score below 0.9.

This test in a line: ATG_PXRE_CIS: Attagene CIS-FACTORIAL HepG2 Assay for human Pregnane X Receptor Element (PXRE) (AID 2282957). To be noted: HepG2 Attagene CIS-FACTORIAL PXRE reporter, mRNA; actives raise or lower the signal. An outline of the steps:
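Cis-element reporter mRNA in human hepatoma HepG2 cells is measured 24 h post-dosing by RT-PCR, primer-extension labeling and capillary electrophoresis; gain or loss of signal is fitted relative to DMSO.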
As for `Cn1c(-c2ccccc2)cc(-c2ccccc2)[n+]1C`, the molecule was called inactive.
With `CC(C)C1(C)N=C(c2ncccc2C(=O)O)NC1=O` (stereo unspecified), the call was inactive.
With `COc1ccc(-c2ccccc2)cc1NNC(=O)OC(C)C`, the AC50 was 3.69 µM (active).
Turning to `CC(C)=CC1C(C(=O)OCc2coc(Cc3ccccc3)c2)C1(C)C` (stereo unspecified), the half-maximal activity concentration (AC50) is 5.63 µM (active).
Turning to `CCSC(=O)N1CCCCCC1`, the AC50 was 15.9 µM (active).
With `COc1cc(Cl)c(OC)cc1Cl`, the AC50 is 50 µM (active).
Turning to `OC(c1ccc(Cl)cc1)(c1ccc(Cl)cc1)C(Cl)(Cl)Cl`, the AC50 is 2.86 µM (active).
For `CCOP(=O)(OCC)Oc1nc(Cl)c(Cl)cc1Cl`, the AC50 is 45.7 µM (active).
On to `COC(=O)N(C(=O)N1CO[C@@]2(C(=O)OC)Cc3cc(Cl)ccc3C2=N1)c1ccc(OC(F)(F)F)cc1`, for which the AC50 is 1.24 µM (active).
With `Cc1nc(N(C)C)nc(OC(=O)N(C)C)c1C`, the AC50 was 50 µM (active).
For `CC(C)N1C(=O)c2ccccc2NS1(=O)=O`, the AC50 was 12.1 µM (active).
As for `Nc1c(Cl)c(Cl)nc(C(=O)O)c1Cl`, the AC50 was 69.5 µM (active).
The same measure, in the same setting: the same measure for `CC1(C)C(C=C(Cl)Cl)C1C(=O)OC(C#N)c1cccc(Oc2ccccc2)c1` (stereo unspecified): 2.32 µM (active); for `COC(=O)NS(=O)(=O)c1ccc(N)cc1`: 19.9 µM (active).
Consider `Cc1cc(C)nc(Nc2ccccc2)n1`, for which the molecule was called inactive.
With `CNC(=O)Oc1cccc2ccccc12`, the AC50 was 37.9 µM (active).
Consider `O=C(O)c1c(Cl)ccc2cc(Cl)cnc12`, for which the molecule was called inactive.
For `O=C1C2CC=CCC2C(=O)N1SC(Cl)(Cl)Cl` (stereo unspecified), the molecule was called inactive.
For `Cc1cnc(C2=NC(C)(C(C)C)C(=O)N2)c(C(=O)O)c1` (stereo unspecified), the concentration at half-maximal activity (AC50) is 24.8 µM (active).
With `CCCCOCN(C(=O)CCl)c1c(CC)cccc1CC`, the AC50 is 0.265 µM (active).
Take `COP(=O)(OC)O/C(C)=C/C(=O)N(C)C`: the AC50 was 68.5 µM (active).
As to `CCC(C)n1c(=O)[nH]c(C)c(Br)c1=O` (stereo unspecified), the concentration at half-maximal activity (AC50) was 50 µM (active).
For `Cc1c(COC(=O)[C@@H]2[C@H](/C=C(\Cl)C(F)(F)F)C2(C)C)cccc1-c1ccccc1`, the concentration at half-maximal activity (AC50) was 2.31 µM (active).
`Clc1cccc(C(Cl)(Cl)Cl)n1`: the AC50 is 48.7 µM (active).
Consider `N#Cc1c[nH]cc1-c1cccc2c1OC(F)(F)O2`, for which the AC50 was 11.6 µM (active).
For `CCNP(=S)(OC)O/C(C)=C/C(=O)OC(C)C` (stereo unspecified), the AC50 is 2.6 µM (active).
Regarding `CCCN(CC)CC1COC2(CCC(C(C)(C)C)CC2)O1` (stereo unspecified), the concentration at half-maximal activity (AC50) is 13.5 µM (active).
Same read-out and setting: with `CC(C)Nc1nc(Cl)nc(NC(C)C)n1` the figure was 15.3 µM (active).
As for `Cc1ccc(N=CN(C)C=Nc2ccc(C)cc2C)c(C)c1`, the call was inactive.
Consider `COCC(C)N(C(=O)CCl)c1c(C)csc1C` (stereo unspecified), for which the AC50 is 1.06 µM (active).
On to `CN/C(=N\[N+](=O)[O-])NCc1cnc(Cl)s1`, for which the call was inactive.
Regarding `O=P(O)(O)CCCl`, the result was inactive.
Turning to `CCOC(=O)C(C)OC(=O)c1cc(Oc2ccc(C(F)(F)F)cc2Cl)ccc1[N+](=O)[O-]` (stereo unspecified), the concentration at half-maximal activity (AC50) is 7.84 µM (active).
In the case of `CCOP(=S)(OCC)Oc1nc(Cl)n(C(C)C)n1`, the concentration at half-maximal activity (AC50) was 0.655 µM (active).
Consider `Nc1c(Cl)c(F)nc(OCC(=O)O)c1Cl`, for which the AC50 was 50 µM (active).
For the molecule `N#CN=C1SCCN1Cc1ccc(Cl)nc1`, the AC50 was 50 µM (active).

For orientation: AC50 means the midpoint of the concentration-response curve, whichever way the signal moves.
